Records with an inconclusive call do not appear. For part of these data: Results with a measured potency or affinity are listed apart. Calls of active or inactive are those of the source. Unless noted, how the calls were made is not given here.
Experiments:
[1] = polyglutamine-triggered caspase-3 activation inhibitors, cell-based (AID 1583); details: polyglutamine-induced caspase-3 activation, cell assay; stronger effect = higher value;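 tested at 10 µM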
[2] = suppressors of polyQ aggregation in yeast, 75Q-TubU reporter (AID 1593); details: Yeast 75Q polyglutamine aggregation reporter
[3] = rescue of polyQ-huntingtin neuronal dysfunction in worms, whole organism, C. elegans mechanosensory neurons, N-terminal huntingtin (AID 1599); details: touch response, stronger effect = higher value
[4] = inhibitors of mitochondrial cytochrome c release, biochemical, purified mitochondria (AID 1603); details: stronger effect = lower value;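 further: mouse liver mitochondria challenged with calcium chloride; signal normalized to the plate average as 100%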
[5] = inhibitors of polyQ protein aggregation (AID 1604); details: polyglutamine-induced protein aggregation inhibition assay; stronger effect = higher value; tested at 2.5 µM
[6] = enhancers of glutamate uptake in motor neurons, MN-1 cell line (AID 1612); details: MN-1 motor neuron cells, stronger effect = higher value;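 further: tested at 1 µM final; 0% = mean of DMSO vehicle wells on each plate; positive means more glutamate uptake than control and negative means less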
[7] = reducers of polyQ inclusions in PC12 cells, cell-based, NGF-treated PC12, GFPQ80 (AID 1614); details: PC12 NGF-treated GFP-polyQ80 inclusion reduction;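 further: lower means fewer inclusions and 0 means no inclusions at all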
[8] = suppressors of polyglutamine aggregation in yeast, 75Q-TubH (AID 1616); details: S. cerevisiae 75Q-TubH polyglutamine aggregation suppression; stronger effect = higher value
[9] = hESC survival regulators, cell-based (AID 493140); details: human embryonic stem cell survival screen; stronger effect = higher value;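 further: cells exposed to compounds for four days before counting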
[10] = target: ATP-dependent translocase ABCB1 (Homo sapiens) (UniProt P08183); experiment: MDR1 (ABCB1) efflux transporter inhibition, cell-based (AID 377; in the data active means fluorescence slope change above about 50%); details: MDR1-expressing cells, fluorescent substrate accumulation slope; stronger effect = higher value; concentration not given here
[11] = circadian clock period modulators, cell-based, LOPAC library, luminescence reporter (AID 2774); details: circadian reporter cells, at 7 µM, actives lie on both sides;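 further: values are relative to mean of DMSO wells on each plate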

ATP-dependent translocase ABCB1 (Homo sapiens), sequence (P08183 whole entry, looked up): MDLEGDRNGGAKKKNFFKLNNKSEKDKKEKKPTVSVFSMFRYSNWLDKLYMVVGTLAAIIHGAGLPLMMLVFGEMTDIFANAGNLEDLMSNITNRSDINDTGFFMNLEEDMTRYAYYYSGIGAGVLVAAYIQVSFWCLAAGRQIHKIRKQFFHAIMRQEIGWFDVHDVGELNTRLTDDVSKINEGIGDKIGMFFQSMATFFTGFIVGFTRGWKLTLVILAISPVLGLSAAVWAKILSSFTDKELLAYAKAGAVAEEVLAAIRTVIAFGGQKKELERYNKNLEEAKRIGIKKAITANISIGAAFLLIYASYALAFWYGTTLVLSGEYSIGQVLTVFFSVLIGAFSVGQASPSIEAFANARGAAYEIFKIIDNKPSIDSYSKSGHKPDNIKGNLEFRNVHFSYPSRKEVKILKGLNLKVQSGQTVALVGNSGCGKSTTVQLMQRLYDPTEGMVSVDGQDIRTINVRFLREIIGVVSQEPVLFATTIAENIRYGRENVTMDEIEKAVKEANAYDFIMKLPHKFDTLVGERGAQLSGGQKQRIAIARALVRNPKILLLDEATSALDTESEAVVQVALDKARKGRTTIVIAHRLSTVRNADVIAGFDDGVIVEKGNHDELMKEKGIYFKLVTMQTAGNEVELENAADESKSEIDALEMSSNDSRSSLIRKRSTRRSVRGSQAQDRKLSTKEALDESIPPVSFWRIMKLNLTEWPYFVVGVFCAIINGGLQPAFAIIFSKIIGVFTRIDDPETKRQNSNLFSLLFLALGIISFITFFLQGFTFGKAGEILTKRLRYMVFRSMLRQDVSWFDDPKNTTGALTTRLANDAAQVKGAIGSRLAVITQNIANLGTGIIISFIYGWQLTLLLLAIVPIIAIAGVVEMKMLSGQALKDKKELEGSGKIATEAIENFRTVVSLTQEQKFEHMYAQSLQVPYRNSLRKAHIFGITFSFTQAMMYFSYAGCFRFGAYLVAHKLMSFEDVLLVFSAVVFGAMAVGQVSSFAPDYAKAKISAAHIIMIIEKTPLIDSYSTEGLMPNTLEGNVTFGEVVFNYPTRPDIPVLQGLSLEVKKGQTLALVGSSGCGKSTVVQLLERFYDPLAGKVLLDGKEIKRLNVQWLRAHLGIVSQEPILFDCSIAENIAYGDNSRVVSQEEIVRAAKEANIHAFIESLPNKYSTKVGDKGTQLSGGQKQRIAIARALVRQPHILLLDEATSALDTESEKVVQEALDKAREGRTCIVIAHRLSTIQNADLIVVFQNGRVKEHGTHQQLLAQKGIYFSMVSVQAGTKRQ

| Structure (SMILES) | inhibition [1] [%] | score [2] | rescue above control [3] | cytochrome c release ratio [4] | inhibition of aggregation [5] [%] | glutamate uptake change [6] [%] | inclusion score [7] | aggregation suppression score [8] | survival [9] | fluorescence slope change [10] | period change [11] |
| --- | --- | --- | --- | --- | --- | --- | --- | --- | --- | --- | --- |
| Nc1ccc(S(=O)(=O)Nc2cnc3ccccc3n2)cc1 | 26.1 | 1.42 | 9.63 | 1.1 | 22.7 | 6.13 | 2 | 1.52 | 3.75 (inactive) | – | – |
| Cn1c([N+](=O)[O-])cnc1COC(N)=O | -0.12 | 1.29 | 8.28 | 0.98 | 44.8 | 17 | 2 | 1.36 | 19.5 (inactive) | – | – |
| CC(=O)Oc1ccc(C(c2ccc(OC(C)=O)cc2)c2ccccn2)cc1 | 10.5 | 1.05 | 5.96 | 1.37 | 74.4 | 13 | 2 | 1.23 | 9.25 (inactive) | – | – |
| Nc1ccc(C(=O)NCC(=O)O)cc1 | 5.11 | 1.21 | 11.2 | 1.41 | 83.6 | -9.5 | 2 | 1.33 | 1.83 (inactive) | – | – |
| Oc1ccc(Cl)c2cccnc12 | 19.1 | -0.02 | -0.67 | 0.81 | 63.5 | 42.4 | – | 0.0533 | – | – | – |
| Cc1cc(-c2ccccc2)nnc1NCCN1CCOCC1 | 7.39 | 1.28 | 5.33 | 1.03 | 66.7 | 4.73 | 1 | 1.11 | 17.2 (inactive) | – | – |
| O=C(OCc1ccccc1)c1ccccc1 | 4.26 | 0.45 | 0.5 | 1.04 | 74 | 36 | – | 0.363 | – | – | – |
| COc1ccc2cc3[n+](cc2c1OC)CCc1cc2c(cc1-3)OCO2 | -15.4 | 0.32 | 10.8 | 0.96 | 65.2 | 15.2 | 2 | 0.27 | 0.5 (inactive) | – | – |
| CCN1CCCC(OC(=O)C(c2ccccc2)c2ccccc2)C1 (centres undefined) | 7.55 | 1.33 | -11.5 | 1.06 | 23.6 | 7.33 | 1.5 | 1.15 | 12 (inactive) | – | – |
| CN1C(C(=O)Nc2ccccn2)=C(O)c2sccc2S1(=O)=O | -15.4 | 0.84 | -5.04 | 1.03 | 69.7 | -15.9 | 2 | 0.632 | 5.08 (inactive) | – | – |
| CCCc1ncc(C[n+]2ccccc2C)c(N)n1 | -2.36 | 1.6 | -0.43 | 0.95 | 84.8 | 5.76 | 1.5 | 0.986 | 8.58 (inactive) | – | – |
| COc1cc(NS(=O)(=O)c2ccc(N)cc2)ncn1 | -4.01 | 1.09 | 33.1 | 0.96 | 88.9 | 2.45 | 2 | 1.2 | 3.67 (inactive) | – | – |
| Cn1c(=O)c2c(ncn2CC(O)CO)n(C)c1=O (centres undefined) | -0.09 | 1.08 | -16.2 | 1.19 | 21.9 | 0 | 1 | 1.31 | 34 (inactive) | – | – |
| Nc1nc2c(c(=O)[nH]1)N(C=O)C(CNc1ccc(C(=O)N[C@@H](CCC(=O)O)C(=O)O)cc1)CN2 (some centres undefined) | 16.8 | 2.89 | -4.97 | 1.12 | 35 | -0.12 | 1.5 | 2.31 | 8.17 (inactive) | – | – |
| CCN(CC)CCNC(=O)COc1ccc(OC)cc1 | 62 | 1.13 | -1.97 | 0.98 | 72.2 | 0.53 | 2 | 1.23 | 49.8 (inactive) | – | – |
| CC1=C(C(=O)O)N2C(=O)[C@@H](NC(=O)[C@H](N)c3ccc(O)cc3)[C@H]2SC1 | -20.4 | 1.38 | 2.74 | 0.96 | 74.6 | -6.33 | 2.5 | 1.47 | 5 (inactive) | – | – |
| CCN(CC)CCOc1ccc(/C(=C(\Cl)c2ccccc2)c2ccccc2)cc1 | -2.8 | -0.01 | 11.2 | 4.67 | 46.5 | -0.41 | – | 0.524 | – | – | – |
| CCCCOC(=O)c1ccc(N)cc1 | 10.7 | 0.73 | 12.6 | 0.92 | 7.84 | 19.2 | 2 | 0.439 | 0.75 (inactive) | – | – |
| Cc1cc(=O)n(-c2ccccc2)n1C | 22 | 1.07 | 2.73 | 1.13 | 22.2 | -12.9 | 2 | 1.35 | 27 (inactive) | – | – |
| CC(C)NCC(O)c1ccc2ccccc2c1 (centres undefined) | 0.74 | 1.15 | -8.05 | 0.68 | 88 | 6.56 | 2 | 0.983 | 5.67 (inactive) | – | – |
| CC(CN(C)C)CN1c2ccccc2CCc2ccccc21 (centres undefined) | 11.6 | 1.5 | -11.6 | 0.94 | 23.8 | 14.6 | – | 1.32 | 2.17 (inactive) | 61.2% (active) | -0.085 h (inactive) |
| CN(C)CCC=C1c2ccccc2C=Cc2ccccc21 | -2.52 | 1.44 | 5.55 | 1.17 | 84.1 | -6.52 | – | 1.07 | 2.75 (inactive) | 73% (active) | 0.095 h (inactive) |
| Clc1ccccc1C(c1ccccc1)(c1ccccc1)n1ccnc1 | 60.7 | 0.26 | -7 | 4.6 | 41.7 | -22.9 | – | 0.0931 | 29.8 (inactive) | 67.9% (active) | 0.01 h (inactive) |
| CN(C)CCCN1c2ccccc2Sc2ccccc21 | -14.3 | 1.56 | 23.4 | 1.27 | 23.9 | 20.4 | – | 1.03 | 1.08 (inactive) | – | -0.355 h (inactive) |
| Clc1ccc(C(c2ccccc2Cl)C(Cl)Cl)cc1 (centres undefined) | 21 | -3.35 | 0 | 3.7 | 72.2 | -9.79 | – | -1.87 | – | 7.7% (inactive) | -0.13 h (inactive) |
| Oc1ccc(Cl)cc1Cc1cc(Cl)ccc1O | 7.6 | -0.49 | 0 | 0.36 | 29.6 | -22.2 | – | -0.099 | – | – | – |
| NC(=NCCCCCCN=C(N)/N=C(\N)Nc1ccc(Cl)cc1)/N=C(\N)Nc1ccc(Cl)cc1 | 66.8 | 0.16 | 0 | 12.9 | 79.3 | -13.4 | – | 0.0711 | 3.17 (inactive) | 250% (active) | – |
| CCN(CC)CCOC(=O)C(c1ccccc1)C1CCCCC1 (centres undefined) | 14.6 | 1.92 | 0.94 | 1.03 | 6.35 | 1.54 | – | 1.17 | 3.67 (inactive) | 89.7% (active) | – |
| CC/C(=C(/CC)c1ccc(O)cc1)c1ccc(O)cc1 | 48.1 | 0.36 | -4.53 | 0.65 | 38.5 | -14.4 | – | 0.447 | 3.75 (inactive) | – | – |
| CC(Cc1cccc(C(F)(F)F)c1)NCCOC(=O)c1ccccc1 (centres undefined) | 15 | 1.42 | 0 | 1.02 | 40.9 | 15.6 | – | 1.08 | 2.5 (inactive) | 69.3% (active) | – |
